Source: PubChem
Luciferase inh: Photinus pyralis luciferase inhibition; P08659; purified P. pyralis luciferase, luminescence, biochemical; Potency, µM (series often up to 115 µM), hits mostly inhibitors; 76,000 compounds, 2.5% hits; also: nearly all actives have a fitted effect of over 65% in size
Target sequence (P08659 whole entry, looked up): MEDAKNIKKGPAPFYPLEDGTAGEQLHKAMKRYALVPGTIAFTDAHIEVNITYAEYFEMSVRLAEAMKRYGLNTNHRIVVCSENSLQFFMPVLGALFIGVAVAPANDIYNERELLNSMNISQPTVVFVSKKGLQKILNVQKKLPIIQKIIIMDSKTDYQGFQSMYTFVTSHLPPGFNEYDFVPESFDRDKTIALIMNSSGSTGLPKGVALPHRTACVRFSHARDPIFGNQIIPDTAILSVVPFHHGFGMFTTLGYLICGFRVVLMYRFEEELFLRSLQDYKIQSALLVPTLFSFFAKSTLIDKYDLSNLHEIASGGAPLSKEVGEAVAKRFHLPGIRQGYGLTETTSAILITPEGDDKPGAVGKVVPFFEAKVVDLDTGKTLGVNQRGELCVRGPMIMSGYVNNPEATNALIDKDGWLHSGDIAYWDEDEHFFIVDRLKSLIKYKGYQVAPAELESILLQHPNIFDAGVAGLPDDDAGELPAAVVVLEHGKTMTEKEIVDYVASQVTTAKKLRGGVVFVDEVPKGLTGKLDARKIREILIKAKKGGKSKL
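Cell-free enzyme assay, 10nM P. pyralis luciferase, luciferin and ATP each at 10uM. Inhibition profiled over a 6-point titration, read as luminescence.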
HEK293 tox: HEK 293 cell cytotoxicity; HEK 293 viability, ATP luminescence (CellTiter-Glo), 48-72 h; Potency, µM (doses to about 115 µM), inactives show at the top dose activity change, negative = cytotoxicity, most hits filed as inhibitors; 94,000 compounds, 6.6% hits; also: nearly all actives have a fitted effect of over 60% in size
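CellTiter-Glo luminescence (cellular ATP) was read after 48 or 72 hr of compound exposure at 37 degree Celsius. Cells were HEK 293 plated at 250 cells/well.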
GPT2 inh: inhibitors of human GPT2 alanine aminotransferase | Q8TD30 | Recombinant GPT2, coupled pyruvate oxidase/HRP Amplex Red fluorescence | Potency, µM (doses to about 57.7 µM), without a hit: at the top dose activity change, negative = inhibition, usual class: inhibitors | 100,000 compounds, 0.25% hits; also: nearly all actives have a fitted effect of over 60% in size
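Recombinant GPT2 (10ng/uL) with 250uM a-KG and 2mM L-alanine, 30 min at room temperature, in HEPES pH 7.5 buffer. Pyruvate detected by pyruvate oxidase/HRP/Amplex Red fluorescence after 30 min in the dark; AOA (50uM) as positive control.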
NPR1 antag: blocks ANP-stimulated signaling of human Npr1 receptor; AID 1347048; Potency, µM (titrated, usually from 46.3 µM), for the others: top-dose activity change, negative = inhibition, hits mostly inhibitors; P16066; HEK293 hNpr1 GloSensor cGMP, ANP-stimulated luminescence; 76,000 compounds, 1.6% hits; calls by dose curve; also: nearly all actives have a fitted effect of over 60% in size
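Compound pre-incubated 30 min at room temperature on GloSensor-loaded HEK293 cells stably carrying hNpr1 and the pGS-40F cGMP biosensor. Stimulation uses hNppA at 0.1 nM final; luminescence is taken at baseline and 20 min post-agonist.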
NIH3T3 tox: NIH 3T3 cell cytotoxicity; Potency, µM (series often up to 96.7 µM), without a hit: top-dose activity change, negative = cytotoxicity, hits mostly inhibitors; AID 1345082; NIH 3T3 viability, CellTiter-Glo ATP luminescence, 48-72 h; 94,000 compounds, 4.3% hits; also: nearly all actives have a fitted effect of over 55% in size
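First NIH 3T3 cells are plated at 400 cells/well; next compound is pinned in; then plates incubate 48 or 72 hr at 37 °C; finally CellTiter-Glo is added and luminescence read after 10 min.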
Active calls of the source: *; i = inactive; u = inconclusive; x = not tested or not shown; [ ] = dose if it differs, or a comment. A selection: hits, their analogues and other compounds. The true share with any hit is near 10%. Unless noted, calls follow the shape of the dose curve; as a rule, active = well fitted curve in the direction sought with a large enough effect; inconclusive = small, poorly fitted or top-dose-only effect, or another doubt; inactive = no such curve, though single readings can be large; an effect the other way counts as inactive or inconclusive. % is scaled to controls: 0 for no effect and ±100 for the full control effect; potency is read from the fitted curve at half-maximal effect.

SMILES	Luciferase inh	HEK293 tox	GPT2 inh	NPR1 antag	NIH3T3 tox
CN1CCCCCC(O)c2cc(C(=O)NCCc3ccccn3)ccc21 (centres undefined)	45µM*	u	-40%	-10%	32µM*
COc1ccc(-c2cc(C[C@@H]3CC[C@H](O)[C@@H](CN(C)C)O3)no2)cc1	u	-7%[172 µM]	2%[88.5 µM]	-29%[70.6 µM]	-16%[174 µM]
O=C(c1ccccc1F)N1CCCC(C(=O)N2CCC(N3CCOC3=O)CC2)C1 (centres undefined)	x	-3%	-6%	x	-14%
COc1cc(OC)cc(OC)c1	x	x	-10%	x	x
COC(=O)C1=CN(Cc2cccc(Cl)c2)S(=O)(=O)N=C1C	i	u	4%	-2%	u
CC(=O)Nc1ccccc1-c1c(C)nn2c1N(CCCc1ccccc1)CCC2	i	u	1%[88.5 µM]	u	25µM*
CN(C)CCC(=O)N1Cc2ccccc2CC2(CCCN(CC3CCNCC3)C2)C1 (centres undefined)	x	-14%	u	x	-16%
O=C(C=Cc1ccc(O)cc1)c1ccc(O)cc1O	x	x	-24%	x	x
COc1ccc(-c2nnc(C[C@@H]3C[C@@H](C(C)C)[C@H](CO)C=C3C)o2)cc1	i	40µM*	-5%[88.5 µM]	-2%[70.6 µM]	u
Cc1cc(C2CCCN2C(=O)C2CCN(C(=O)C3CCCC3)CC2)on1 (centres undefined)	i	-9%	-11%	9%	-19%
O=C(CC1CCCCC1)N1CC(CO)C2(CCNCC2)C1 (centres undefined)	i	-7%	5%	-4%	-7%
CCCNC(=O)N1CCC2(CC1)CN(Cc1ccc(OC)cc1)C2=O	i	-15%	-8%	-7%	-11%
COc1cccc(N2C(=O)NC(=NC3CCCCC3)C23CCCN(Cc2ccc(F)cc2)C3)c1 (centres undefined)	x	u	i	x	40µM*
O=C(Nc1ccccc1)O[C@@H]1CO[C@H]2[C@@H]1OC[C@@H]2n1nnnc1SC1CCCC1	i	u	2%[88.5 µM]	u	-25%[174 µM]
CCCN(C)c1nccnc1OC1CCN(C(=O)CC)C1 (centres undefined)	i	-5%	i	4%	-19%
CC(C)C[C@@H]1N[C@H](C(=O)N2CCCC2)Cc2cn(Cc3ccccn3)c3cccc1c23	i	112µM*	-11%[88.5 µM]	2%[70.6 µM]	u
COCc1nc(-c2ccc(OC3CN(C(=O)c4cccc(OC)c4)C3)cc2)no1	i	u	i	u	u
O=C(Nc1cc(-c2cccnc2)nn1-c1ccccc1)c1ccc(C(F)(F)F)cc1	x	u	-13%	x	32µM*
CNC(=O)c1ccc(CNc2nc(CCN)nc3sc(C)c(C)c23)o1	i	50µM*	-5%	-18%	u
O=C(Nc1cccc(F)c1)N1CCC(N2CC3CC(C2)[C@H]2CCCC(=O)N2C3)CC1 (some centres undefined)	i	4%	-16%	-16%	-1%
Cn1ncc2c(C(=O)NCC(F)F)cc(-c3ccc(Cl)cc3)nc21	x	45µM*	i	x	u
O=C(Nc1ccc2ncnc(N3CCCCC3)c2c1)c1ccc(F)c(F)c1	i	45µM*	-9%	-28%	u
Cn1ncc2c(C(=O)NCc3ccc(C(F)(F)F)cc3)cc(-c3cccc(F)c3)nc21	x	u	x	x	45µM*
Cc1ncsc1C(=O)N1CC(CNC(=O)Cc2ccccc2)C2(C1)CN(c1ccccc1)C2 (centres undefined)	i	2%	-1%	4%	u
Cc1ccc(-c2noc([C@@H]3C[C@H](NS(=O)(=O)Cc4ccccc4)CN3C)n2)cc1	i	100µM*	3%[88.5 µM]	-22%[70.6 µM]	79µM*
SMILES	Luciferase inh	HEK293 tox	GPT2 inh	NPR1 antag	NIH3T3 tox
CC(=O)N[C@H]1[C@H](O[C@H]2CC[C@@]3(C)C(CC[C@]4(C)C3CC=C3[C@@H]5CC(C)(C)CC[C@]5(C(=O)OC5OCC(O)C(O)C5O)CC[C@]34C)C2(C)C)O[C@H](COC2OC(C)C(O)C(OC3OC(C)C(O)C(O)C3O)C2O)[C@@H](O)[C@@H]1O (some centres undefined)	x	x	i	x	x
Cc1cc(-c2cnc3n[nH]c(-c4ccccc4)c3n2)ccn1	i	u	4%[88.5 µM]	-18%[70.6 µM]	u
O=C(Nc1ccccc1)O[C@@H]1CO[C@H]2[C@@H]1OC[C@@H]2n1nnnc1-c1ccc2c(c1)OCCO2	45µM*	-13%	i	-13%	-26%
Cc1ccc(Nc2ccnc(N3CCC(C(=O)NCc4ccc5c(c4)OCO5)CC3)n2)cc1	x	u	i	x	18µM*
Cc1cc(=O)n(CC(=O)NCc2ccc(F)cc2)c(N2CCc3ccccc3C2)n1	i	45µM*	i	-25%	u
CSc1ccc(-c2cccc(CN3CCC(N[S+](=O)([O-])c4ccccc4)CC3)c2)cc1	x	28µM*	x	x	16µM*
CCn1ncc(N2CCC(NC(=O)Cc3cccs3)CC2)cc1=O	i	-16%	4%	2%	-16%
O=C(NCc1cccnc1)C1CCCN(Cc2cccc(-c3ccc(F)cc3F)c2)C1 (centres undefined)	x	u	i	x	u
CC1=C[C@@H](CNCc2cccnc2)[C@H](C(C)C)C[C@H]1Cc1nnc(-c2ccc(N(C)C)cc2)o1	i	18µM*	-13%	u	u
O=C(NC1CCN(c2cc(-c3ccccc3)[nH]n2)C1)c1cccc(F)c1 (centres undefined)	i	u	-27%	3%	-21%
Cc1ccc(-c2noc([C@@H]3Cc4nc[nH]c4CN3Cc3ccccc3)n2)cc1	u	100µM*	-5%[88.5 µM]	-12%[70.6 µM]	79µM*
CN1C(=O)C2(CCCN(C(=O)c3ccc(=O)[nH]c3)C2)c2ccccc21 (centres undefined)	i	1%	-3%[11.5 µM]	11%	-2%
COc1ccc(CN2CCn3c(nn(-c4ccc(C(F)(F)F)cc4)c3=O)C2)cc1	x	-19%	3%	x	-22%
COc1ccc(-c2cn3cc(C(=O)NCc4ccc(F)c(F)c4)nc3s2)cc1	x	13µM*	-13%	x	u
COc1cc(CN2CCC(C)(NC(C)=O)CC2)cc(NCc2ccccc2)c1	i	u	0%[88.5 µM]	2%[70.6 µM]	-10%[138 µM]
O=C(c1ccc2cc[nH]c2c1)N1CCCN(c2cc(-c3ccc(F)cc3)[nH]n2)CC1	i	40µM*	u	u	u
NC(=O)c1cccc(CN2CCC3(Cc4ccccc4N(C(=O)c4ccc(Cl)cc4)C3)C2)c1 (centres undefined)	x	35µM*	u	x	u
Cc1ccc(-c2cc(C(=O)NCc3cccc(Cl)c3)c3cnn(C)c3n2)c(C)c1	x	32µM*	i	x	u
COc1cccc(CC(=O)N2CCCN(C)c3ccccc32)c1	i	u	i	-11%	-5%
Cc1ccc(CC2CCOC3(CCN(C(=O)c4cccc(C#N)c4)CC3)C2)cc1 (centres undefined)	i	50µM*	-13%	u	u
COc1ccc2nc([C@H]3CCN(CCCc4ccccc4)C3)[nH]c2c1	71µM*	63µM*	0%[88.5 µM]	0%[70.6 µM]	u
